Molecules are shown by their SMILES.

The assay has as its system SUM149. Kind of assay: percent difference in area under dose-response curve of relative cell number, RPMI vs HPLM; higher = drug relatively more effective in HPLM than RPMI (negative = less effective in HPLM). Conditions: treatment time: 72 h; dose range: 10-point, 1 nM to 20 µM; media compared: RPMI vs HPLM.
Turning to `COc1ccc(-c2ccc3c(N4CCOC[C@@H]4C)nc(N4CCOC[C@@H]4C)nc3n2)cc1CO`, the “percent difference in area under dose-response curve” value (shortened to “percent difference in area”) was -2.88%.

For `COc1c(C)c2c(c(O)c1C/C=C(\C)CCC(=O)O)C(=O)OC2` [Mycophenolic_Acid], the “percent difference in area” value was -8.4%.

Take `Nc1nc(Cl)nc2c1ncn2[C@@H]1O[C@H](CO)[C@@H](O)[C@@H]1F` [Clofarabine]: the “percent difference in area” value was -18.6%.

For `CC(C)c1onc(-c2c(Cl)cccc2Cl)c1COc1ccc(/C=C/c2cccc(C(=O)O)c2)c(Cl)c1`, the “percent difference in area” value is 7.59%.

For the compound `COc1cc(Nc2ncc3c(n2)-c2ccc(Cl)cc2C(c2c(F)cccc2OC)=NC3)ccc1C(=O)O`, the “percent difference in area” value was -13.5%.

As for `CCN(CC)CCNC(=O)c1c(C)[nH]c(/C=C2\C(=O)Nc3ccc(F)cc32)c1C` [Sunitinib_Malate], the “percent difference in area” value is 3.02%.

Turning to `CO[C@@H](C(=O)N1Cc2[nH]nc(NC(=O)c3ccc(N4CCN(C)CC4)cc3)c2C1)c1ccccc1` [Danusertib], the “percent difference in area” value was -17.3%.

As for `Cc1cc(Nc2nc(N[C@@H](C)c3ncc(F)cn3)ncc2Cl)[nH]n1`, the “percent difference in area” value was -7.89%.

On to `CCCCCCNC(=O)n1cc(F)c(=O)[nH]c1=O` [Carmofur], for which the “percent difference in area” value was -3.39%.

In the case of `CN1CCN(c2cccc(Nc3nc4c(-c5ccc(S(C)(=O)=O)cc5)cccn4n3)c2)CC1`, the “percent difference in area” value was -13.7%.

Take `CCC(C)n1ncn(-c2ccc(N3CCN(c4ccc(OCC5COC(Cn6cncn6)(c6ccc(Cl)cc6Cl)O5)cc4)CC3)cc2)c1=O` (stereo not drawn) [Itraconazole]: the “percent difference in area” value was -12%.

For `CCNC(=O)c1noc(-c2cc(C(C)C)c(O)cc2O)c1-c1ccc(CN2CCOCC2)cc1`, the “percent difference in area” value was -30%.

For `O=C(CCCCCCC(=O)Nc1ccccc1)NO` [Vorinostat], the “percent difference in area” value is 4.7%.

Source of the values: the supplement of paper PMC11383364.
